Only some compounds are listed: those with a hit (about 0.79% of all), similar ones and a draw of the others.
AMA1-RON2 inh: disrupts binding of P. falciparum AMA1 to RON2; AlphaScreen AMA1-biotinylated RON2 peptide binding; hit rate 0.2% among 360,000; AID 720542; Potency, µM (titrated, usually from 58.2 µM), most hits filed as inhibitors; also: nearly all actives have a fitted effect of over 45% in size
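AMA1 (3D7) with his tag at 25 nM final met compounds first, then biotinylated RON2 peptide at 25 nM; detection used donor plus acceptor beads, 10 µg/mL apiece, read by AlphaScreen after 30 min at room temperature.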
RE007 growth inh: less growth of the S. pombe RE007 Vpr strain; hit rate 0.21% among 360,000; S. pombe RE007 Vpr strain, BacTiter-Glo ATP luminescence, 24 h; Potency, µM (series often up to 92.2 µM), most hits filed as inhibitors; AID 651644; active = well fitted falling curve with a large enough effect; inconclusive = small, poorly fitted or top-dose-only effect; inactive = no such curve, though single readings can be large or run the other way; also: nearly all actives have a fitted effect of over 50% in size
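Fission yeast RE007 carrying one integrated HIV-1 vpr copy, seeded at OD 0.01 in PMG+AL medium with 23 nL pinned compound. Grown 24 h at 30 degrees; viability read by BacTiter-Glo luminescence after 5 min.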
AmpC inh detg: inhibitors of E. coli AmpC beta-lactamase with detergent; P00811; Potency, µM (titrated, usually from 114 µM), hits mostly inhibitors; AID 485294; AmpC hydrolysis of nitrocefin, absorbance 480 nm, 0.01% Triton; hit rate 0.041% among 370,000; also: nearly all actives have a fitted effect of over 25% in size
Target sequence (P00811 whole entry, looked up): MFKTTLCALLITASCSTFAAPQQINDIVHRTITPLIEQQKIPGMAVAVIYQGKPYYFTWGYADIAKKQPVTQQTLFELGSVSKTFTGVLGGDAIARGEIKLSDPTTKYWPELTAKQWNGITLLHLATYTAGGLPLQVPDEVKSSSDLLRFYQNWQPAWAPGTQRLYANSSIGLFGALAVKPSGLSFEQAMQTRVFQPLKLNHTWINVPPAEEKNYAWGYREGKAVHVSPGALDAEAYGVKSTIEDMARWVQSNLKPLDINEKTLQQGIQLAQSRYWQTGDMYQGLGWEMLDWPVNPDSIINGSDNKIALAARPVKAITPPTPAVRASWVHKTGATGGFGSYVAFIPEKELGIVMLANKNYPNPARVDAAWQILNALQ
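20 mM phosphate pH 7.0 + 0.01% (detergent screen) or 0.0001% Triton X-100; 5.3 nM AmpC reagent; cpd preinc 15 min RT; nitrocefin (800 uM stock) to start; A480 q20 s × 4 min; Activity was normalised to no-enzyme and no-compound control wells.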
AmpC no deterg: AmpC beta-lactamase inhibition without detergent; P00811; AmpC nitrocefin hydrolysis, absorbance 480 nm, 0.0001% Triton; Potency, µM (titrated, usually from 57.1 µM), most hits filed as inhibitors; hit rate 0.52% among 330,000; AID 485341; also: nearly all actives have a fitted effect of over 20% in size
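AmpC (5.3 nM in the dispensed reagent) in 20 mM phosphate pH 7.0 with 0.01% (detergent screen) or 0.0001% Triton X-100 was preincubated with compounds for 15 min at room temperature. Nitrocefin was then added from an 800 uM solution, and hydrolysis was followed at 480 nm.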
Of the large screens only hits and unclear results are named; the others gave an inactive call. Unless noted, calls follow the shape of the dose curve; as a rule, active = well fitted curve in the direction sought with a large enough effect; inconclusive = small, poorly fitted or top-dose-only effect, or another doubt; inactive = no such curve, though single readings can be large; an effect the other way counts as inactive or inconclusive.

c1ccc(-c2ccc(-c3nc(-c4ccccn4)no3)cc2)cc1	RE007 growth inh 40µM
N#C/C(=C/c1ccc(N2CCCCC2)o1)c1cccc(F)c1	AmpC inh detg inconclusive
Cc1nc(-c2cccc(F)c2)sc1CCNC(=O)c1c(F)cccc1Cl	none (no result: AMA1-RON2 inh, RE007 growth inh, AmpC no deterg)
CC[C@H](C)[C@@H](NC(=O)O[C@@H]1C(=O)c2cc(Br)ccc2O[C@H]1c1ccc2c(c1)OCO2)C(=O)OC	AmpC no deterg 35.5µM (no result: AMA1-RON2 inh, RE007 growth inh)
CN(C1=C(NC(=O)c2ccc(Cl)cc2)C(=O)c2ccccc2C1=O)c1ccccc1	AMA1-RON2 inh 10µM, RE007 growth inh inconclusive
COc1ccc(CCNC(=O)Cn2c(=O)cc(C(F)(F)F)c3c(C)nn(C)c32)cc1OC	none (no result: AMA1-RON2 inh, RE007 growth inh, AmpC no deterg)
CC[n+]1ccc(/C=C/c2ccc(N(C)C)cc2)c2ccccc21	AMA1-RON2 inh 28µM, RE007 growth inh 13µM
CCOc1ccc(C(=O)CCC(=O)NN2CCCCC2)cc1	none (no result: AmpC inh detg, AmpC no deterg)
CCCc1nc2ccccc2n1CC(O)COc1ccc(C(=O)OC)cc1 (configuration not stated)	none (no result: AMA1-RON2 inh, RE007 growth inh, AmpC no deterg)
Cc1ccc(-c2nc(-c3ccccn3)no2)cc1	RE007 growth inh 16µM
COc1cccc(C(=O)Nc2c(C(N)=O)oc3ccccc23)c1	AmpC inh detg inconclusive, AmpC no deterg 7.1µM
CC1=CN2C(=N)/C(=C/c3ccco3)C(=O)N=C2S1	AmpC inh detg inconclusive
CCOC(=O)c1c(NC(=O)C2=C(C)NC(=S)NC2c2ccc(CC)cc2)sc(C)c1C (configuration not stated)	AmpC no deterg 12.6µM (no result: AMA1-RON2 inh, RE007 growth inh)
CCOC(=O)C1=C(C)Nc2ccccc2N=C1NC(=O)C(c1ccccc1)c1ccccc1	AmpC no deterg 28.2µM
COc1ccc(S(=O)(=O)N2CCOCC2)cc1NC(=O)CCc1nc2ccccc2c(=O)[nH]1	none
COc1cccc(-c2nc(CS(=O)CC(=O)N3CCN(c4cccc(C(F)(F)F)c4)CC3)c(C)o2)c1 (configuration not stated)	none (no result: AMA1-RON2 inh, RE007 growth inh, AmpC no deterg)
CC(C)Nc1ccc(Nc2ccnc3cc4ccccc4cc23)cc1	AMA1-RON2 inh 7.94µM
O=C(Nc1cccc(-c2csc(Nc3cccc(C(F)(F)F)c3)n2)c1)c1ccccc1	AmpC no deterg 2µM
COc1ccc(NC(=O)COCc2cc(-c3cccs3)on2)cc1	none (no result: AMA1-RON2 inh, RE007 growth inh, AmpC no deterg)
CCCCCCCCS(=O)c1sc2nc3c(cc2c1N)CCCC3 (configuration not stated)	none (no result: AmpC inh detg, AmpC no deterg)
O=c1cc(OCc2ccccc2)cc[nH]1	AMA1-RON2 inh 1.12µM, AmpC inh detg inconclusive
Cn1nc(C(=O)Nc2cccc(Cl)c2)cc1C(=O)Nc1cccc(Cl)c1	AmpC no deterg 15.8µM
Cc1cc(NC(c2cccnc2)c2ccc3cccnc3c2O)no1 (configuration not stated)	AMA1-RON2 inh 20µM
CCCCCOc1ccc(C(=O)CCN2CCOCC2)cc1	RE007 growth inh 17.8µM
O=C1N=c2ccccc2=C1c1sc(NS(=O)(=O)Cc2ccccc2)nc1O	AmpC no deterg 3.55µM
CCOc1ccc(C(=O)CCN2CCCCC2)cc1	RE007 growth inh 35.5µM
CCOC(=O)/C=C/C(=O)Nc1cccc([N+](=O)[O-])c1	RE007 growth inh 8.9µM
CC(OC(=O)/C=C/c1ccc2ccccc2n1)C(=O)N(C)c1ccccc1 (configuration not stated)	AmpC inh detg inconclusive
CCc1nn2c(=O)cc(COC(=O)c3ccccc3NC(=O)COc3ccc(F)cc3)nc2s1	none (no result: AMA1-RON2 inh, RE007 growth inh, AmpC no deterg)
Cc1ccc(C2(CCNCc3ccc(N(C)C)cc3)CCOC(C(C)C)C2)cc1 (configuration not stated)	AMA1-RON2 inh 10µM
COc1cccc(N2CC(NC(=O)c3cc4ccccc4o3)CC2=O)c1 (configuration not stated)	none (no result: AMA1-RON2 inh, RE007 growth inh, AmpC no deterg)
CC(C)Oc1ccc(C(=O)CCN2CCCCC2)cc1	RE007 growth inh 39.8µM
CC(C)c1ccc(NC(=O)C(Cc2ccccc2)n2cccc2)cc1 (configuration not stated)	none (no result: AMA1-RON2 inh, RE007 growth inh, AmpC no deterg)
COc1ccc(OC)c(-c2csc(NC(=O)CSc3ccccc3)n2)c1	none
Cn1c(Cl)nc2ccccc21	none
O=C(Nc1cccc(N2C(=O)C=CC2=O)c1)c1cccs1	AmpC inh detg inconclusive (no result: AMA1-RON2 inh, RE007 growth inh)
Cn1c(=O)c2c(SCc3cccnc3)nc(CC(C)(C)C)nc2n(C)c1=O	AmpC inh detg inconclusive
Cc1cccc(NC(=O)CCc2c(C)nc3c(c(C)nn3C(C)(C)C)c2C)c1C	none (no result: AMA1-RON2 inh, RE007 growth inh, AmpC no deterg)
Cc1ccc2nc3sc(C(=O)Nc4ccc(N5CCOCC5)cc4)c(N)c3cc2c1	AmpC no deterg 0.35µM (no result: AMA1-RON2 inh, RE007 growth inh)
Oc1ccc(Br)cc1CNc1cnc2ccccc2c1	AmpC no deterg 18µM
Cc1cc(=O)oc2cc(OCc3ccccc3)ccc12	none
CC1(C)C(/C=C/C=C/C=C/C=C2\N(CCCCS(=O)(=O)O)c3ccc4ccccc4c3C2(C)C)=[N+](CCCCS(=O)(=O)[O-])c2ccc3ccccc3c21	AMA1-RON2 inh 8.9µM (no result: AmpC inh detg, AmpC no deterg)
COc1cccc2c1nc(C)c1cc(C)oc12	AmpC inh detg inconclusive
COC(=O)c1sc(=S)sc1C(=O)OC	RE007 growth inh 31.6µM
COc1ccc(-c2csc(NC(=O)CSc3ccc(Br)cc3)n2)c(OC)c1	AmpC no deterg 35.5µM
CN(C)c1cc2c(c(N(C)C)c1)C(=O)c1ccccc1C2=O	AMA1-RON2 inh 18µM
CCc1nnc(NC(=O)Cn2c(=O)oc3ccccc32)s1	none
O=C(NCC1CCCN1S(=O)(=O)c1cccs1)C(=O)Nc1ccc(F)cc1 (configuration not stated)	AmpC inh detg inconclusive, AmpC no deterg 28µM
Oc1c(C(Nc2cccc(C(F)(F)F)c2)c2cccnc2)ccc2cccnc12 (configuration not stated)	none
CCC(C)NC(=O)C(Cc1ccccc1)n1cccc1 (configuration not stated)	AmpC inh detg inconclusive, AmpC no deterg 0.5µM
CC1CCCC(C)N1c1nnc(NC(=O)Cn2c(=O)oc3ccccc32)s1 (configuration not stated)	AmpC no deterg 10µM
O=C(OCC(=O)c1c[nH]c2ccccc12)c1cc(Br)ccc1O	AmpC no deterg 2.2µM
Cc1ccc(S(=O)(=O)Nc2cc(=O)[nH]c(SCc3ccccc3Cl)n2)cc1	AmpC inh detg inconclusive, AmpC no deterg 10µM
O=C(Nc1nc(-c2ccccc2)cs1)C1c2ccccc2Oc2ccccc21	AmpC no deterg 0.178µM
CCCc1nc(SCC(=O)N2CCC(C)CC2)c2c(=O)n(C)c(=O)n(C)c2n1	none
CC1(C)S[C@@H]2[C@H](NC(=O)COc3ccccc3)C(=O)N2C1C(=O)OCc1cc2ccccc2n1S(=O)(=O)c1ccccc1 (some centres not stated)	AmpC inh detg inconclusive, AmpC no deterg 8.91µM (no result: AMA1-RON2 inh, RE007 growth inh)
CCc1ccc(CNC(=O)c2sc3ncnc(N(C)C4CCCCC4)c3c2C)cc1	none (no result: AMA1-RON2 inh, RE007 growth inh, AmpC no deterg)
COc1ccc(C(=O)NNC(=S)NC(=O)c2ccc(OC)cc2)cc1	none
O=C(O)c1ccc(S(=O)(=O)N[C@@H](Cc2ccc(O)cc2)C(=O)O)cc1	AmpC inh detg inconclusive (no result: AMA1-RON2 inh, RE007 growth inh)
O=C1C=CC(=Nc2ccc3c(c2)Cc2cc(F)ccc2-3)O1	RE007 growth inh 3.2µM (no result: AmpC inh detg, AmpC no deterg)
O=C(N/N=C/c1ccc(Br)s1)c1c[nH]c2ccccc12	AmpC no deterg 25µM
CCCC(=O)NC(C)c1nc2ccccc2[nH]1 (configuration not stated)	none
